HT1080NT lethal: kills 2HG-producing HT-1080-NT fibrosarcoma cells. 360,000 tested, 1.6% active. AID 686970. Potency, µM (top dose mostly 46.1 µM), for inactives: top-dose activity, negative = less viability, hits mostly cytotoxic. HT-1080-NT fibrosarcoma viability, CellTiter-Glo ATP luminescence, 48 h;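 note: NT is the 2HG producing partner of a matched IDH1 knockdown line; 0% = DMSO-treated cells and -100% = media-only wells without cells; nearly all actives have a fitted effect of over 55% in size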
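A 48-hour cytotoxicity screen used HT-1080-NT cells plated 2 hours before compound delivery. ATP-based CellTiter-Glo luminescence measured viability, normalized to DMSO and no-cell controls.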
TGFb SMAD3 inh: inhibitors of TGF-b signaling. AID 588855. HepG2 CAGA-GFP TGF-b/SMAD3 reporter, GFP fluorescence, 18 h; TGF-beta stimulated, 500 pg/mL final. Potency, µM (highest dose often 46.1 µM), inactives show top-dose activity, negative = inhibition, hits mostly inhibitors. 410,000 tested, 1.2% active; note: % is set by controls: 0 for no effect and ±100 for the full control effect; nearly all actives have a fitted effect of over 65% in size
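Per well, imaged GFP fluorescence of HEPG2 CAGA-GFP cells gives the signal; cells get compound, then TGF-beta (500 pg/mL final), 18 h at 37 degrees C; %Activity versus -TGF-beta and +DMSO controls.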
HT1080 IDH1KD tx: HT-1080 IDH1 knockdown cell toxicity (counter line). Potency, µM (top dose mostly 46.1 µM), for inactives: at the top dose activity, negative = toxicity, most hits filed as cytotoxic. AID 686971. 360,000 tested, 2% active. HT-1080 IDH1 knockdown viability, ATP luminescence, 48 h;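 note: 0% = DMSO wells and -100% = cell-free medium wells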
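Using the IDH1-knockdown HT-1080 line run in the same batch and compound series as the NT line, viability after 48 h at 37 °C was determined by CellTiter-Glo luminescence and expressed as % activity.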
KB-3-1 cytotox: kills parental KB-3-1 adenocarcinoma cells. Potency, µM (titrated, usually from 46.1 µM), usual class: cytotoxic. 400,000 tested, 1.4% active. KB-3-1 viability, CellTiter-Glo ATP luminescence, 72 h; note: % is set by controls: 0 for no effect and ±100 for the full control effect; nearly all actives have a fitted effect of over 60% in size
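Parental KB-3-1 adenocarcinoma cells in phenol-red-free DMEM with 10% FBS were pin-treated with compounds at several concentrations, incubated 72 h at 37 °C, and viability read by CellTiter-Glo luminescence; concentration-effect curves were fitted after normalization.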
HepG2 tox: HepG2 cytotoxicity, counter-screen for TGF-b inhibitors; Potency, µM (series often up to 46.1 µM), inactives show at the top dose activity change, negative = cytotoxicity, usual class: cytotoxic; 410,000 tested, 0.76% active; HepG2 CAGA-GFP viability, ATP luminescence, 18 h
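CellTiter-Glo luminescence gave cytotoxicity after 18 hours at 37 degrees C. The cells were HepG2 CAGA-GFP in 1% FBS DMEM, stimulated with 500 pg/mL TGF-beta after compound addition. %Activity was normalised to no-cell wells (complete cell-killing) and DMSO (no toxicity), and curves were fitted and classified.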
KB-V1 cytotox: kills drug-selected multidrug resistant KB-V1 cells; 400,000 tested, 3.4% active; KB-V1 MDR cells viability, CellTiter-Glo, 72 h; Potency, µM (top dose mostly 46.1 µM), most hits filed as cytotoxic; note: % is set by controls: 0 for no effect and ±100 for the full control effect; nearly all actives have a fitted effect of over 60% in size
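Cells of the MDR subline KB-V1 are plated, dosed with compound at multiple concentrations, and incubated 72 h at 37 degrees C; CellTiter-Glo is then added and luminescence read after 10 min.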
Active calls of the source: *; i = inactive; ? = inconclusive; / = no result shown. Shown are actives, neighbours in structure and some others; about 6.6% of the full set was active somewhere. Calls come from the whole dose curve; as a rule, active = well fitted curve in the direction sought with a large enough effect; inconclusive = small, poorly fitted or top-dose-only effect, or another doubt; inactive = no such curve, though single readings can be large; an effect the other way counts as inactive or inconclusive. Potency is the fitted concentration of half-maximal effect.

SMILES | HT1080NT lethal | TGFb SMAD3 inh | HT1080 IDH1KD tx | KB-3-1 cytotox | HepG2 tox | KB-V1 cytotox
COC(=O)c1ccc(NC(=O)C2CCN(S(=O)(=O)c3ccc4c(c3)CCCN4C(C)=O)CC2)cc1 | / | -10.1% | / | i | -19.9% | i
CCc1ccc(-c2cc(C(=O)N3N=C(C(F)F)CC3(O)C(F)F)c3ccccc3n2)cc1 (centres undefined) | ? | ? | ? | ? | -99.7% | 18.4µM*
C=CCn1c(SCC(N)=O)nnc1-c1cccc(Br)c1 | 12.0% | 2.7% | 5.2% | i | -14.6% | i
O=C(NCc1cccs1)c1ccc(CSc2nc3ccncc3n2Cc2cccc(F)c2)cc1 | / | ? | / | i | -32.4% | ?
CCc1cccc(CC)c1NC(=O)COC(=O)C1(c2ccc(Cl)cc2)CCCC1 | -6.3% | ? | -20.2% | i | -113.1% | 4.61µM*
Cc1cc(NC(=O)c2cc(-c3ccncc3)nc3c(C)cccc23)no1 | 5.8µM* | 2.0% | 3.66µM* | 3.26µM* | -19.0% | 3.66µM*
c1cn2c(NC3CCCCC3)c(-c3ccc(SC4CCCCC4)cc3)nc2cn1 | ? | 2.82µM* | ? | i | -0.8% | i
O=C(CSc1ncnc2c1oc1ccccc12)Nc1nc2ccccc2s1 | ? | ? | ? | i | 12.6µM* | i
c1ccc(-n2nnnc2-c2cccc3ccccc23)cc1 | 5.8µM* | -29.0% | 8.2µM* | / | -17.7% | /
Cc1ccccc1-c1noc(-c2ccc(N3CCC(C)CC3)c([N+](=O)[O-])c2)n1 | / | -18.6% | / | i | -25.2% | i
Cc1ccc(C(C)C)c(OCc2ccc(C(=O)N/N=C/c3ccc(O)c(O)c3)cc2)c1 | -25.8% | ? | ? | ? | -74.3% | ?
COC(=O)c1ccc2c(=O)n(CCN3CCOCC3)c(SCC(=O)C(C)(C)C)nc2c1 | 1.1% | -7.4% | 13.7% | i | -0.6% | 10.3µM*
CCOc1ccc(NC(=O)c2c(NC(=O)c3ccccc3Br)sc3c2CCC(C)C3)cc1 (centres undefined) | / | 0.4% | / | / | -2.7% | /
CN(CCC#N)C(=O)COC(=O)c1ccccc1C(=O)c1ccc(Cl)c([N+](=O)[O-])c1 | 10.3µM* | 5.9% | 16.4µM* | ? | 0.4% | i
O=C(CCc1nc2cccnc2n1Cc1cccs1)Nc1cccc(Cl)c1 | / | ? | / | i | -18.7% | i
Cc1ccc(CN2CCN(/N=C/c3ccc(C)s3)CC2)c(C)c1 | 7.9% | 0.2% | 21.9% | i | 3.6% | 16.4µM*
CCOC(=O)c1[nH]c(C)c(C(=O)Nc2ccccc2C)c1C | 5.8µM* | -14.7% | 2.31µM* | ? | -1.2% | i
Cc1ccc(NC(=O)CCCn2c(=O)c3cccn3c3ccccc32)c(C)c1 | / | -11.7% | / | / | -16.1% | /
O=C(Nc1nnc([C@H]2C[C@H](O)[C@@H](CO)O2)s1)Nc1ccccc1F | 24.2% | ? | ? | i | -7.4% | i
CN1CCN(c2ccc(S(=O)(=O)N3CCCCC3)cc2NC(=O)c2cccc([N+](=O)[O-])c2)CC1 | -4.1% | 0.5% | -5.3% | i | -20.9% | i
CCCCc1ccc(NC(=O)CSc2nc(=O)n(CCN(CC)CC)c3c2CCCC3)cc1 | ? | -18.8% | ? | ? | -42.9% | 25.9µM*
CCOC(=O)N1CCN(c2cc3nccnc3cc2F)CC1 | 16.2% | -28.2% | 19.3% | i | -14.5% | 20.6µM*
Nc1c(C(=O)Nc2ccc(Cl)cc2F)sc2nc(-c3cccs3)ccc12 | / | 46.7% | / | i | -46.8% | i
CCOC(=O)N(C)C[C@@H]1OCc2ccccc2-c2c(n(C)c3ccccc23)C(=O)N([C@H](C)CO)C[C@H]1C | -3.7% | -5.1% | 10.6% | i | -31.2% | i
Cc1ccc2c(c1)c1c(n2CC(O)CNC2CCCCC2)CCCC1 (centres undefined) | 20.6µM* | ? | 16.4µM* | ? | -104.3% | ?
SMILES | HT1080NT lethal | TGFb SMAD3 inh | HT1080 IDH1KD tx | KB-3-1 cytotox | HepG2 tox | KB-V1 cytotox
Nc1cc(=O)[nH]c(SCCSc2ccccc2)n1 | 2.9% | -9.1% | 5.7% | ? | -13.4% | 7.31µM*
O=S(=O)(c1ccccc1)n1ccc2ccccc21 | -10.7% | 30.8% | -11.0% | i | -2.6% | i
Cc1nc(NCCc2ccccc2)c2oc3ccccc3c2n1 | -16.2% | 0.0% | ? | ? | -32.5% | 23.1µM*
NC(c1csc(Nc2ccc(C(=O)c3ccccc3)cc2)n1)c1ccccc1Cl (centres undefined) | ? | ? | ? | ? | -23.8% | 20.6µM*
O=[N+]([O-])c1cc(C(F)(F)F)cc([N+](=O)[O-])c1NCCNC(=S)Nc1cccc(F)c1 | -23.9% | 11.2µM* | -22.3% | i | -125.8% | i
Cc1cccc(C(=O)CC(=O)c2cc(Cl)ccc2O)c1 | ? | ? | ? | ? | -91.6% | 9.2µM*
C#Cc1ccc(NC(=O)C2(C)CCN2C(=O)Cc2ccc(C(C)C)cc2)cc1 (centres undefined) | ? | -6.9% | ? | i | -27.5% | i
C#CCn1c(S(=O)(=O)Cc2ccc(C)cc2)nc(-c2ccccc2)c1-c1ccccc1 | -21.7% | -4.0% | ? | 6.51µM* | -2.6% | 6.51µM*
O=C(NCC1CCCO1)c1cc2cc(Cl)ccc2[nH]1 (centres undefined) | -7.2% | -23.3% | -6.2% | i | -2.6% | i
CCc1nnc(NC(=O)CN2CCN(c3nc(-c4ccccc4)cs3)CC2)s1 | ? | -7.5% | ? | i | -5.6% | 20.6µM*
CCCOc1ccc(C2c3c(-c4ccccc4O)n[nH]c3C(=O)N2CCc2ccccc2)cc1OCC (centres undefined) | / | 11.2µM* | / | i | 11.2µM* | i
Cc1ccc(C(=O)OCC(=O)N(Cc2ccccc2)C(C)C)cc1C | 0.0% | 0.8% | -4.7% | i | -0.4% | 20.6µM*
CCn1c(=O)c2cc(S(=O)(=O)NCc3ccccc3)ccc2n(CC)c1=O | ? | 1.1% | ? | i | -11.3% | 14.6µM*
Cc1cccc(C(=O)NCC(c2ccc3c(c2)OCO3)N2CCOCC2)c1 (centres undefined) | / | -18.0% | / | i | -7.6% | i
CCC(Sc1nnnn1-c1ccccc1)C(=O)NC(C)c1ccccc1 (centres undefined) | 1.0% | -26.1% | 8.3% | i | -3.4% | 5.8µM*
COC(=O)c1ccc2c(=O)n(CCCCCC(=O)NCCc3ccc(Cl)cc3)c(=O)[nH]c2c1 | / | ? | / | i | -29.8% | i
CCCN(CCC)c1nn2c(=O)c(C(=O)NCc3cc(Br)ccc3OC)cnc2s1 | / | 0.0% | / | / | -1.4% | /
CCc1ccc(NC(=O)CSc2n[nH]c(=O)n2C2CC2)cc1 | -4.2% | 1.5% | -6.4% | i | 0.5% | i

Screening data deposited in PubChem by National Center for Advancing Translational Sciences (NCATS).
